KB-3-1 cytotox – KB-3-1 parental cell cytotoxicity; KB-3-1 viability, CellTiter-Glo ATP luminescence, 72 h; Potency, µM (series often up to 46.1 µM), actives largely listed as cytotoxic; 1.4% of 400,000 active; note: nearly all actives have a fitted effect of over 60% in size
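Screening of KB-3-1 cells (DMEM, 10% FBS, phenol-red free) ran from lowest to highest compound concentration; after 72 h at 37 °C viability was read luminescently and curves fitted.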
SW480 rereplic – induces DNA re-replication in SW480 colon adenocarcinoma cells; AID 624297; 1.8% of 340,000 active; SW480 DNA re-replication, Hoechst DNA content imaging, 48 h; Potency, µM (series often up to 46.1 µM), hits mostly activators; note: nearly all actives have a fitted effect of over 55% in size
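Cells (250 per well) received 23 nL compound or DMSO by pin tool and were kept 48 hr at 37 C, 5% CO2. Nuclei were then stained with Hoechst for 40 min and scanned for DNA content.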
KB-V1 MDR tox – kills drug-selected multidrug resistant KB-V1 cells; AID 1347076; KB-V1 MDR cells viability, CellTiter-Glo, 72 h; Potency, µM (titrated, usually from 46.1 µM), actives largely listed as cytotoxic; 3.4% of 400,000 active; note: nearly all actives have a fitted effect of over 60% in size
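Drug-selected KB-V1 cells, grown in DMEM lacking phenol red with 10% FBS, receive compound titrations; after three days at 37 degrees C, surviving cell ATP is quantified by CellTiter-Glo luminescence and responses normalized and curve-fitted.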
ELG1 repair inh – blocks ELG1-dependent DNA repair in HEK293T cells; AID 504467; Potency, µM (series often up to 46.1 µM), actives largely listed as inhibitors; 2.3% of 330,000 active; HEK293T ELG1-luciferase reporter, luminescence, 16 h; DNA damage induced by 5-fluorouridine; note: nearly all actives have a fitted effect of over 55% in size
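Overnight (16 hr) co-exposure of 2,000 cells/well to 5-fluorouridine and compound at 37 °C preceded detection. Luciferase was quantified via ONE-Glo luminescence; loss of signal denotes inhibition.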
MCF10A rereplic – DNA re-replication induction in MCF 10a cells; MCF 10A DNA re-replication, Hoechst nuclear intensity, 48 h; Potency, µM (doses to about 46.1 µM), usual class: activators; 2.9% of 350,000 active; note: nearly all actives have a fitted effect of over 50% in size
Large screens that a line does not name were inactive. Shown are actives, neighbours in structure and some others; about 8.2% of the full set was active somewhere. Calls come from the whole dose curve; as a rule, active = well fitted curve in the direction sought with a large enough effect; inconclusive = small, poorly fitted or top-dose-only effect, or another doubt; inactive = no such curve, though single readings can be large; an effect the other way counts as inactive or inconclusive.

O=C(CSc1nnc2scc(-c3ccc(Cl)cc3)n12)NCc1ccco1	KB-V1 MDR tox 23µM, MCF10A rereplic inconclusive
CN(C(=O)c1cccc(NC(=O)Cc2ccc(NC(=O)C3CCCN(C(=O)C4CC4)C3)cc2)c1)C1CCCCC1 (stereo unspecified)	SW480 rereplic 2.59µM (no result: ELG1 repair inh)
Cc1ccc(C2CC(c3ccccc3)=NN2C(=S)Nc2ccccc2)o1 (stereo unspecified)	KB-3-1 cytotox 5.8µM, SW480 rereplic 12µM, KB-V1 MDR tox 5.2µM, ELG1 repair inh inconclusive, MCF10A rereplic 5.2µM
Cc1ccccc1NC(=O)Cc1nc(COC(=O)c2ncc(Cl)c(Cl)c2Cl)cs1	SW480 rereplic 6.51µM, MCF10A rereplic inconclusive (no result: ELG1 repair inh)
COc1ccc(C(=O)N2CCN(c3ccc([N+](=O)[O-])c(NCCc4ccc(OC)c(OC)c4)c3)CC2)cc1	KB-3-1 cytotox inconclusive, KB-V1 MDR tox inconclusive, ELG1 repair inh inconclusive
COC(=O)c1cc(-c2ccc(OC)c(OC)c2)c2c(=O)[nH]c(=O)n(C)c2n1	MCF10A rereplic 6.5µM
CCCn1c(SCc2nc3sc(C)c(C)c3c(=O)[nH]2)nc2ccccc2c1=O	KB-V1 MDR tox 9.2µM, MCF10A rereplic inconclusive
CC1=C(C)/C(=N/OC(=O)c2cccc([N+](=O)[O-])c2)C=CC1=O	SW480 rereplic 8.2µM, ELG1 repair inh inconclusive, MCF10A rereplic 8.2µM
O=C(Nc1ccccc1Oc1ccccc1)c1cccc([N+](=O)[O-])c1	KB-V1 MDR tox 18µM
CN(C)c1ccc(C(C(=O)NCC2CCCO2)N(C(=O)c2snc(C(N)=O)c2N)c2ccc3c(c2)OCO3)cc1 (stereo unspecified)	ELG1 repair inh 20.6µM
CCN(c1ccccc1)S(=O)(=O)c1ccc(Cl)c(C(=O)NC2CCN(Cc3ccccc3)CC2)c1	KB-3-1 cytotox inconclusive, MCF10A rereplic inconclusive (no result: ELG1 repair inh)
CC(C)CC(N)c1csc(Nc2ccc(C(F)(F)F)cn2)n1 (stereo unspecified)	KB-3-1 cytotox inconclusive, KB-V1 MDR tox 16µM (no result: SW480 rereplic, ELG1 repair inh, MCF10A rereplic)
O=S1(=O)C[C@H](N2CCC(Cc3ccccc3)CC2)[C@@H](COCc2ccccc2)N1	none (no result: SW480 rereplic, ELG1 repair inh, MCF10A rereplic)
CC(C)N(C(=O)c1cc2c(Cl)nc3ccccc3c2s1)C1CCCCC1	none (no result: SW480 rereplic, ELG1 repair inh, MCF10A rereplic)
COc1ccc(S(=O)(=O)n2cnc3cc(C)c(C)cc32)cc1	ELG1 repair inh 13µM
O=c1oc2c(O)cccc2cc1-c1nc2ccccc2[nH]1	KB-3-1 cytotox 21µM, SW480 rereplic 3.3µM, ELG1 repair inh inconclusive, MCF10A rereplic inconclusive
CCOC(=O)C1=C(c2ccccc2)NC(SCC(=O)Nc2cccc(C)c2)=C(C#N)C1c1ccco1 (stereo unspecified)	SW480 rereplic 18µM, KB-V1 MDR tox 15µM, ELG1 repair inh inconclusive, MCF10A rereplic inconclusive
COc1cccc(OC(=O)CSc2nnc(-c3ccc4c(c3)OCO4)o2)c1	none (no result: SW480 rereplic, ELG1 repair inh, MCF10A rereplic)
O=C1C(=C(I)I)c2ccccc2-c2ccccc21	KB-3-1 cytotox inconclusive, SW480 rereplic 5.8µM, KB-V1 MDR tox 15µM, MCF10A rereplic inconclusive (no result: ELG1 repair inh)
Cc1ccc(C(=O)NNC(=O)C2CCN(c3nccc(C)n3)CC2)cc1	none
O=C1CCc2cc(S(=O)(=O)Nc3ccccc3F)cc3c2N1CCC3	none
OCCN1CCN(CC(O)COc2ccc(C34CC5CC(CC(C5)C3)C4)cc2)CC1 (stereo unspecified)	KB-3-1 cytotox inconclusive, SW480 rereplic inconclusive, MCF10A rereplic 12µM
COc1cccc(N2CCN(C(=O)c3cc(C)oc3C)CC2)c1	KB-3-1 cytotox 23µM, SW480 rereplic inconclusive, KB-V1 MDR tox 15µM, MCF10A rereplic inconclusive
CCOc1ccc2nc(N3CCCC(C(=O)NCc4ccc(OC)cc4)C3)sc2c1 (stereo unspecified)	none (no result: SW480 rereplic, ELG1 repair inh, MCF10A rereplic)
COC(=O)c1ccc(C(C(=O)NC2CCCCC2)N(CCc2ccccc2)C(=O)Cc2cccs2)cc1 (stereo unspecified)	none
CCCCOC(=O)c1ccc(Nc2nc3ccc(C)cc3n3cnnc23)cc1	none (no result: SW480 rereplic, ELG1 repair inh, MCF10A rereplic)
CC(=O)c1cnc2n(c1=O)CCS2	SW480 rereplic 13µM
COc1ccccc1CNC(=O)CCn1cnc2ccccc2c1=O	KB-V1 MDR tox inconclusive (no result: SW480 rereplic, ELG1 repair inh, MCF10A rereplic)
COc1ccc(-c2oc3ccccc3c2C#CC(C)(C)O)cc1	ELG1 repair inh 13µM, MCF10A rereplic inconclusive
